In PubChem BioAssay AID995 (National Center for Advancing Translational Sciences (NCATS), 2007) one finds Potency and activity, negative = inhibition data, which are given here for 72 molecules.

Each structure is given as a SMILES string. Out of some 72,000 compounds screened, about 710 (0.99%) were called active. A call without a number means that no potency is given here. Another 7% or so got no clear call; they are omitted. The sample holds actives, similar compounds and a random draw of the others, so the mix is not that of the screen. The call rests on the fitted dose curve; in most records, active means well fitted inhibition curve with a large enough effect; inconclusive means small, poorly fitted or top-dose-only effect; inactive means no such curve, though single readings can be large or run the other way.
Potency means the concentration at half of the fitted maximal effect.

This assay is described as follows: qHTS Assay for Inhibitors of the ERK Signaling Pathway using a Homogeneous Screening Assay. Further: nearly all actives have a fitted effect of over 55% in size. The settings on record: HEK293-V1b, vasopressin-stimulated pERK AlphaScreen; series mostly up to 57.5 µM. The method, boiled down:
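V1b-HEK293 cells; cpd 30 min 37C; 25 nM vasopressin 5 min; lyse 10 min; AlphaScreen beads 5 hr RT. Normalized to DMSO basal and 25 nM vasopressin; AC50 by Hill fit.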
For orientation: In qHTS, concentration-response curves come from the screen itself.
As for `COCCn1c(=O)c(-c2cccc(F)c2)nc2cncnc21`, the Potency entry is “inactive”.
For the molecule `Oc1c(CN2CCOCC2)ccc(CN2CCOCC2)c1O`, the activity, negative = inhibition is -4.14% [at 11.5 µM] (inactive).
With `Cc1cccc(CNc2cc(-c3ccccc3Cl)ncn2)c1`, the Potency result was “inactive”.
In the case of `NCCNCC1CCNCC1`, the activity, negative = inhibition was -16% [at 11.5 µM] (inactive).
For the molecule `CC1(C)SC2C(NC(=O)COc3ccccc3)C(=O)N2C1C(=O)O` (configuration not stated), the Potency entry was “inactive”.
On the same count and under the same terms, in the case of `COc1ccc(-c2nn3c(-c4ccccc4)nnc3s2)cc1OC` it was 7.94 µM (active).
Turning to `C/C(=C\C(=O)c1cccnc1)Nc1ccc(C)c(C)c1`, the Potency entry is “inactive”.
With `COC(=O)[C@H]1[C@H]2C[C@H]3c4[nH]c5ccccc5c4CCN3C[C@@H]2CC[C@@H]1O`, the Potency result was “inactive”.
Take `CCn1c(COc2ccc(OC)cc2)nnc1SCC(=O)Nc1cc(OC)ccc1OC`: the Potency result is “inactive”.
As for `CCCn1c(-c2ccc(F)cc2)nc2c(NC3CCN(Cc4ccccc4)C3)nc(C)nc21` (configuration not stated), the Potency result was “inactive”.
For `COc1ccc(OC)c(NC(=O)CSc2nc(N)c(-c3ccccc3)c(=O)[nH]2)c1`, the Potency entry is “inactive”.
For the molecule `Fc1cccc(/C=N\N=C/c2cccc(F)c2)c1`, the Potency result was “inactive”.
In the case of `O=c1c(-c2ccc(F)cc2)nc2cnc(N3CCOCC3)nc2n1-c1ccccc1`, the Potency result was “inactive”.
For `Nc1nc2nc(Cl)[nH]c2c(=O)[nH]1`, the Potency result was “inactive”.
Same read-out and setting: in the case of `COc1ccc(-c2nc3cnc(N(C)C)nc3n(Cc3cccs3)c2=O)cc1` it was “inactive”; in that of `O=C(Oc1cc(OC(=O)c2ccccc2)c2c(c1)OC(c1ccc(OC(=O)c3ccccc3)c(OC(=O)c3ccccc3)c1)[C@@H](OC(=O)c1ccccc1)C2)c1ccccc1` (some centres not stated), “inactive”; in that of `CCCOC(=O)c1[nH]c2c(c1C)C(=O)CC(c1cc(OC)c(OC)c(OC)c1)C2` (configuration not stated), 25.1 µM (active).
Regarding `C[C@@H]1O[C@@H](OC[C@H]2O[C@@H](Oc3c(-c4cccc(O)c4O)oc4cc(O)cc(O)c4c3=O)[C@H](O)[C@@H](O)[C@@H]2O)[C@H](O)[C@H](O)[C@H]1O`, the Potency result was “inactive”.
Same read-out and setting: in the case of `Fc1ccc(-c2nnc3sc(-c4ccc5c(c4)OCO5)nn23)cc1` it was “inactive”; in that of `Cc1ccc(S(=O)(=O)Nc2ccc3ncccc3c2)cc1`, “inactive”.
With `CCC(CCC(C)C1CCC2C3CC=C4CC(O)CC[C@@]4(C)C3CC[C@@]12C)C(C)C` (some centres not stated), the Potency entry was “inactive”.
In the case of `COC(=O)NC(c1ccccc1)[C@]1(C(C)=O)CCCC1=O` (some centres not stated), the activity, negative = inhibition was -3.18% [at 11.5 µM] (inactive).
As to `COc1ccc(C[C@H](N)C(=O)N[C@@H]2[C@H](O)[C@H](n3cnc4c(N(C)C)ncnc43)O[C@@H]2CO)cc1`, the activity, negative = inhibition is 18.5% [at 25.7 µM] (inactive).
As for `C=CC(=C)CCC=C(C)C`, the Potency entry was “inactive”.
As for `Cc1cnc(CNc2cc(-c3c(C)noc3C)ncn2)cn1`, the Potency entry is “inactive”.
Turning to `Oc1cc(O)c2c(c1)OC(c1ccc(O)c(O)c1)C(O)C2` (configuration not stated), the Potency result is “inactive”.
With `Cc1ccc(S(=O)(=O)NC(=O)NN2C[C@H]3CCC[C@@H]3C2)cc1`, the activity, negative = inhibition was 19.3% [at 25.7 µM] (inactive).
In the case of `O=C(c1ccco1)N1CCC2(CC1)CN(c1ncccn1)C2`, the Potency result is “inactive”.
Regarding `N#Cc1ccccc1-c1ccc2ncnc(NCc3cccnc3)c2c1`, the Potency result was “inactive”.
Still for that read-out and setting: with `O=C(NCCN1CCOCC1)c1ccc2c(c1)ncn2C1CCCC1` the figure was 25.1 µM (active); with `CCC(C)(C)N=C(NC#N)Nc1cccnc1`, “inactive”.
`C=C[C@](C)(O)CCC1C(=C)CCC2[C@@](C)(CO)CCC[C@@]12C` (some centres not stated): the Potency result was “inactive”.
Still for that read-out and setting: in the case of `CC(=O)O[C@]1(C(C)=O)CC[C@@H]2[C@@H]3C=C(C)C4=CC(=O)CC[C@@]4(C)[C@H]3CC[C@]21C` it was “inactive”; in that of `COc1cccc(Cn2c(=O)cnc3cncnc32)c1`, “inactive”; in that of `O=C(CCc1ccccc1)Nc1cccc(-c2nnc(-c3ccco3)o2)c1`, 25.1 µM (active).
Same read-out and setting: with `COc1cc(OC)c2c(c1Cl)OC1(C2=O)C(O)=CC(=O)CC1C` (configuration not stated) the entry was “inactive”.
On to `CCCOC(=O)C1=C(C)NC2=C(C(=O)C(C(=O)OC)C(C)C2)C1c1ccc(N(C)C)cc1` (configuration not stated), for which the Potency result was “inactive”.
For the molecule `CN(C)CCc1c[nH]c2ccc(Cn3cncn3)cc12`, the Potency entry is “inactive”.
Take `O=C1NS(=O)(=O)c2ccccc21`: the Potency result was “inactive”.
In the case of `Oc1ccccc1CNCc1ccccc1O`, the activity, negative = inhibition is 19.3% [at 11.5 µM] (inactive).
Take `Cc1ccc2nc(CC(=O)c3ccc4ccccc4c3)c(=O)[nH]c2c1`: the activity, negative = inhibition was 3.17% [at 11.5 µM] (inactive).
As for `COc1ccccc1NC(=O)C1=C(C)NC2=C(C(=O)CCC2)C1c1ccc(C)o1` (configuration not stated), the Potency entry is “inactive”.
Still for that read-out and setting: with `COc1ccccc1N1CCN(C[C@@H]2CN3C(=O)N(C)c4ccccc4C3=N2)CC1` the entry was “inactive”; with `COC(=O)CC1C(C)(C)C(OC(C)=O)C2CC3=C4CC(=O)OC(c5ccoc5)[C@]4(C)CCC3[C@@]1(C)C2=O` (some centres not stated), “inactive”; with `COc1cc(-c2nn3c(-c4cccc(C)c4)nnc3s2)cc(OC)c1OC`, “inactive”.
With `COC(=O)[C@@]1(Cc2ccc(OC)cc2)[C@H]2c3cc(C(=O)N4CCCC4)n(Cc4ccc(C(F)(F)F)nc4)c3C[C@H]2CN1C(=O)c1ccccc1`, the Potency entry is “inactive”.
Same read-out and setting: in the case of `C=CC(=O)OCCOCCOCCOCCOC(=O)C=C` it was “inactive”.
Regarding `Nc1ncn(C2OC(CO)C(O)C2O)c(=O)n1` (configuration not stated), the Potency result was “inactive”.
The same measure, in the same setting: with `Cn1nnnc1SCC(=O)N1CCN(Cc2ccccc2)CC1` the figure was 31.6 µM (active); with `CC(C)=CC1C(C(=O)O)C1(C)C` (configuration not stated), “inactive”.
For the molecule `Cc1ccc(-c2nn(CC(C)(C)C)c3ncnc(N)c23)cc1`, the Potency was 7.94 µM (active).
Take `CC1=C(/C=C/C(C)=C/C=C/C(C)=C/C=C/C=C(C)/C=C/C=C(C)/C=C/C2=C(C)CCCC2(C)C)C(C)(C)CCC1`: the Potency entry was “inactive”.
Take `CCCN1[C@H](C(=O)OC)C[C@@]2(O)[C@@H](O)[C@@H](O)[C@@H](O)C[C@@H]12`: the Potency result is “inactive”.
As for `O=C(c1ccco1)N1CCN(c2cccc(Cl)c2)CC1`, the Potency entry was “inactive”.
The same measure, in the same setting: with `COC1C[C@@H](O[C@@H]2C(C)C(=O)OC(C)C(C)C(O)C(C)C(=O)[C@@]3(CO3)CC(C)C(OC3OC(C)CC(N(C)C)C3O)C2C)OC(C)[C@@H]1O` (some centres not stated) the entry was “inactive”; with `O=C(O)C1CCN(c2ncnc3ccc(-c4ccccc4C(F)(F)F)cc23)CC1`, “inactive”.
For the molecule `CC(C)=CCC/C(C)=C/CC/C(C)=C/CC/C(C)=C/CO`, the Potency result is “inactive”.
The same measure, in the same setting: with `NS(=O)(=O)c1cc(Cl)c(Cl)c(S(N)(=O)=O)c1` the entry was “inactive”; with `N[C@H](C(=O)O)c1ccc(C(=O)O)c(O)c1`, “inactive”.
Still for that read-out and setting: with `Cn1cccc1C(=O)N1CCC2(CC1)CN(c1cccc(-c3ccccc3)c1)C2` the entry was “inactive”.
Still for that read-out and setting: in the case of `COc1cccc(-c2nc(Nc3ccncc3)c3ccccc3n2)c1` it was 15.8 µM (active).
For the molecule `CC(C)(O)CCC(O)[C@@](C)(O)C1CC[C@]2(O)C3=CC(=O)C4CC(O)C(O)C[C@]4(C)C3CC[C@]12C` (some centres not stated), the Potency entry was “inactive”.
`CCC(C)C(N)C1=NC(C(=O)NC(CC(C)C)C(=O)NC(CCC(=O)O)C(=O)NC(C(=O)NCCCCC2NC(=O)C(CC(N)=O)NC(=O)C(CC(=O)O)NC(=O)C(Cc3cnc[nH]3)NC(=O)C(Cc3ccccc3)NC(=O)C(C(C)CC)NC(=O)C(CCCN)NC2=O)C(C)CC)CS1` (configuration not stated): the Potency result was “inactive”.
On to `CC1(C)SC2c3ccccc3C(=O)N2[C@@H]1C(=O)NCc1ccco1` (some centres not stated), for which the Potency entry was “inactive”.
Turning to `COc1ccccc1CNc1cc(-c2ccccc2CN(C)C)ncn1`, the Potency result was “inactive”.
For the molecule `CC(=O)c1cccc(NC(=O)c2ccncc2)c1`, the Potency entry is “inactive”.
On the same count and under the same terms, with `O=C(CSc1nnc(-c2cccs2)n1Cc1ccco1)c1ccc2c(c1)OCO2` the figure was 31.6 µM (active).
The same measure, in the same setting: in the case of `Cc1noc(C)c1-c1nc(Nc2ccccc2)c2ccccc2n1` it was “inactive”.
Regarding `CCCCCCCCCCCC(=O)O[C@H](CC(=O)O)C[N+](C)(C)C`, the Potency result was “inactive”.
The same measure, in the same setting: with `COCc1[nH]nc2c1C(C1C=CCCC1)C(C#N)=C(N)O2` (configuration not stated) the entry was “inactive”; with `O=C(c1ccco1)N1CCN(C(=O)C2CC(c3ccc(Cl)c(Cl)c3)=NO2)CC1` (configuration not stated), 20 µM (active).
Still for that read-out and setting: in the case of `C=C(C)C1CC=C(CO)CC1` (configuration not stated) it was “inactive”.
